Reference: PubChem BioAssay AID1224921 (Broad Institute, 2016)
The campaign covered roughly 1,400 compounds. About 350 (25%) were called active. Not shown: some 2% with an inconclusive outcome. The rule behind the calls is not given here. Not all results are given here. Potency and affinity values are given separately.

assay: inhibitors of Clostridioides difficile proliferation – 4-point retest, confirmation (AID 1224921); conditions: Clostridioides difficile clinical isolate growth, OD600, 24 h, stronger effect = lower value; at 30 µM unless noted;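 note: plate controls were DMSO wells for no effect and levofloxacin 16 µg/mL wells for full effect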

Max activity, inactive:
C[C@@H]1CN([C@@H](C)CO)S(=O)(=O)c2ccc(C#CCC3CCCC3)cc2O[C@H]1CN(C)C(=O)c1ccccn1 25.9%
CO[C@H]1CN(C)C(=O)c2ccc(NC(=O)C3CC3)cc2OC[C@@H](C)N(Cc2cccc(F)c2)C[C@H]1C 15.9%
CO[C@H]1CN(C)C(=O)c2ccc(NC(=O)c3ccc(F)cc3)cc2OC[C@@H](C)N(C(=O)CN(C)C)C[C@@H]1C -6.76% [at 0.5 µM]
C[C@H]1CN([C@@H](C)CO)S(=O)(=O)c2ccc(C#CC3CC3)cc2O[C@@H]1CN(C)Cc1cccnc1 36.4%
COc1ccccc1C#Cc1ccc2c(c1)O[C@@H](CN(C)Cc1ccncc1)[C@H](C)CN([C@H](C)CO)S2(=O)=O 34.5%
CO[C@@H]1CN(C)C(=O)c2cc(NC(C)=O)ccc2OC[C@@H](C)N(CCc2ccccc2)C[C@@H]1C 18.4%
CO[C@@H]1CN(C)C(=O)c2ccc(NC(=O)c3nc4ccccc4s3)cc2OC[C@H](C)N(Cc2ccncc2)C[C@H]1C 21.3%
COc1ccc(NC(=O)Nc2ccc3c(c2)[C@H]2C[C@H](CC(=O)N4CCc5ccccc5C4)O[C@@H](CO)[C@H]2O3)cc1 -11.6% [at 0.5 µM]
CCCC(=O)Nc1ccc2c(c1)OC[C@@H](C)N(C(=O)Cc1cccnc1)C[C@@H](C)[C@H](OC)CN(C)C2=O -13.6% [at 1.95 µM]
COCC(=O)N(C)C[C@@H]1Oc2cc(C#Cc3ccccc3)ccc2S(=O)(=O)N([C@@H](C)CO)C[C@@H]1C 7.66%
CO[C@@H]1CN(C)C(=O)c2ccc(NC(=O)c3nc4ccccc4s3)cc2OC[C@@H](C)N(Cc2cccnc2)C[C@@H]1C 29.5%
CO[C@H]1CN(C)C(=O)c2cc(NC(=O)c3ccccc3)ccc2OC[C@@H](C)N(C)C[C@H]1C 10.4%
Cc1ccc(S(=O)(=O)N2C[C@H](O)COC[C@H]3O[C@H](CC(=O)NCc4ccc(Cl)c(Cl)c4)CC[C@@H]32)cc1 26.4% [at 8 µM]
COc1ccc(S(=O)(=O)N2C[C@@H](O)COC[C@H]3O[C@H](CC(=O)NCc4ccc(Cl)c(Cl)c4)CC[C@@H]32)cc1 33.9% [at 0.5 µM]
Cc1ccc(S(=O)(=O)N2C[C@@H](O)COC[C@@H]3O[C@@H](CC(=O)NCC4CCCCC4)CC[C@H]32)cc1 22.7% [at 8 µM]
C[C@H](CO)N1C[C@H](C)[C@H](CN(C)Cc2cccnc2)Oc2cc(C#CC3CCCCC3)ccc2S1(=O)=O 30.4%
C[C@@H]1CN([C@@H](C)CO)C(=O)Cc2cc(N(C)C)ccc2O[C@@H]1CN(C)Cc1ccc(-c2ccccc2)cc1 57.8%
C[C@@H]1CN([C@H](C)CO)C(=O)c2cc(-c3ccccc3)cnc2O[C@@H]1CN(C)Cc1ccccn1 -13.1% [at 1.95 µM]
O=C(C[C@@H]1C[C@@H]2c3cc(NC(=O)Nc4ccc(C(F)(F)F)cc4)ccc3O[C@@H]2[C@H](CO)O1)NCc1ccc2c(c1)OCO2 9.21% [at 1.95 µM]
CC(C)NC(=O)N[C@H]1CC[C@H](CC(=O)NCCCN(C)C)O[C@H]1CO -16.5% [at 1.95 µM]
C[C@@H]1CN([C@H](C)CO)C(=O)c2c(c3ccccc3n2C)-c2ccccc2CO[C@@H]1CN(C)S(=O)(=O)c1cccc(F)c1 42% [at 35 µM]
